Test: P. aeruginosa biofilm formation inhibitors, primary screen, strain PAO1, LB-PBS medium, absorbance 600 nm (AID 1176); also: test concentration not given here
Conditions: P. aeruginosa PAO1 growth/biofilm, A600, 12 h; higher = more signal; call rule not given here

z-score, inactive:
CC(C)c1ccc(NN2C(C(O)C(C)c3ccccc3)C=CC3C(=O)N(c4ccccc4)C(=O)C32)cc1 (centres undefined) 1.22, CC(C)C[C@@H]1NC(=O)[C@@H]2C[C@H](C(=O)NCCCCCCNC(=O)CS)[C@H](c3ccc(O)cc3)N2C1=O 1.97, COC(=O)Cn1c(C(=O)N(C)C)cc2c1C[C@H]1CN(C(=O)c3ccccc3)[C@@](Cc3ccccc3)(C(=O)OC)[C@@H]21 -0.747, COCCOC(=O)N1C(=O)[C@@]2(c3cc(C#CCC(C(=O)OC)C(=O)OC)ccc31)[C@H](c1ccc(O)cc1)N1[C@H](c3ccccc3)[C@H](c3ccccc3)OC(=O)[C@H]1[C@@H]2C(=O)N1CCc2cc(OC)c(OC)cc2C1 0.008, Cc1ccc(S[C@]2(C(=O)NCc3ccccc3)CC(=O)N(Cc3ccccc3C(F)(F)F)[C@@H]2c2ccc(CO)cc2I)cc1 -0.239, O=C1C2C=CC(C(O)C3CCCCC3)N(Nc3ccccc3F)C2C(=O)N1c1ccccc1 (centres undefined) 0.931, CC[C@H]1C2=C3C(CC[C@H]4C(OCc5ccc(F)cc5C(F)(F)F)OC[C@](C)([C@@H]34)N(C(=O)OC(C)(C)C)C2)C(COC(C)=O)C1COC(C)=O (some centres undefined) 0.523, CC1CC/C=C\[C@H]2OC34C=CCN(CCN5CCOCC5)C(=O)[C@H]3N(C(CO)C(C)C)C(=O)[C@@H]4C2C(=O)O1 (some centres undefined) -0.869, COC(=O)C[C@H]1O[C@]2(C(=O)N(C)c3ccccc32)[C@@H](C)[C@@H]1[Si](C)(C)c1ccccc1 -1.24, O=C1O[C@@H](c2ccccc2)[C@@H](c2ccccc2)N2[C@@H](c3ccc(OCCO)cc3)[C@]3(C(=O)Nc4ccc(C#CC5=CCCCC5)cc43)[C@@H](C(=O)Nc3nc4ccccc4s3)[C@H]12 3.52, CCCCN1CC=CC23O[C@@H]4/C=C\CCCOC(=O)C4[C@H]2C(=O)N(CCCCCCO)[C@@H]3C1=O (some centres undefined) 0.454, COC(=O)[C@@]1(Cc2ccc(F)cc2)[C@H]2c3cc(C(=O)N(C)C)n(CCF)c3C[C@H]2CN1C(=O)c1ccccc1 0.7, CCc1cccc(NC(=O)O[C@H]2[C@H](OC(=O)Nc3ccccc3-c3ccccc3)[C@H](OC(=O)Nc3ccccc3-c3ccccc3)[C@@H](OC)O[C@@H]2CO)c1 0.537, C=C(COC)C(=O)CC[C@H](OC(C)=O)c1ccccc1OCCO -0.435, COC(=O)C(CC#Cc1ccc2c(c1)[C@]1(C(=O)N2)[C@H](c2ccc(OCCO)cc2)N2[C@H](c3ccccc3)[C@H](c3ccccc3)OC(=O)[C@H]2[C@@H]1C(N)=O)C(=O)OC 2.88, COc1ccc([Si](C)(C)[C@H]2[C@H](CC(=O)N(CCO)Cc3ccccc3)O[C@@]3(C(=O)N(Cc4cccc(N5CCCCC5=O)c4)c4ccccc43)[C@@H]2C)cc1 1.77, COCCCNC(=O)[C@@]1(Cc2ccccc2I)c2ccccc2C(=O)N(Cc2ccccc2C(F)(F)F)[C@H]1c1ccc(CO)cc1 -0.963, CC[C@@H](O[Si](C#C[Si](C(C)C)(C(C)C)C(C)C)(C(C)C)C(C)C)c1cn([C@H](C)c2ccccc2)nn1 0.596, COCCOC(=O)N1C(=O)[C@@]2(c3cc(C#CCC(C(=O)OC)C(=O)OC)ccc31)[C@H](C(=O)N1CCc3cc(OC)c(OC)cc3C1)[C@H]1C(=O)O[C@H](c3ccccc3)[C@H](c3ccccc3)N1[C@@H]2c1ccccc1OCCO 1.68, CCCNC(=O)[C@@]1(Sc2ccc(C)cc2)CC(=O)N(Cc2cc(C(F)(F)F)cc(C(F)(F)F)c2)[C@@H]1c1ccc(CO)cc1 0.366, Cc1ccc(S[C@]2(C(=O)NCc3ccccc3)CC(=O)N(Cc3ccccc3Cl)[C@@H]2c2ccc(CO)cc2)cc1 0.338, CC1(C)OB(/C=C\CC(OC(=O)c2ccncc2)c2ccccc2)OC1(C)C (centres undefined) -0.159, COc1cc(Cc2cc3c(c(-c4ccccc4)n2)[Si](C(C)C)(C(C)C)OC3)cc(OC)c1OC -0.133, C=CCOC(=O)[C@H]1[C@@H]2C(=O)O[C@@H](c3ccccc3)[C@@H](c3ccccc3)N2[C@@H](c2ccc(OCCOC(=O)[C@@H]3C[C@@H]4C(=O)N[C@@H](Cc5ccccc5)C(=O)N4[C@@H]3c3ccc(O)cc3)cc2)[C@]12C(=O)Nc1ccc(I)cc12 2.75

Reference: PubChem BioAssay
